Six1-Eya2 inh: qHTS Assay for Inhibitors of the Six1/Eya2 Interaction; Homeobox protein SIX1 (Homo sapiens) + Protein phosphatase EYA2 (Homo sapiens), …; AlphaScreen GST-Six1/His-Eya2 binding, biochemical; hits give low values; activity change, % (no concentration beside the values); 0.56% of 360,000 active; in the data active = activity change below about -65%; inconclusive = mostly about -30% to -63%; note: % is set by controls: 0 for no effect and ±100 for the full control effect
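Six1/Eya2 binding was read as AlphaScreen signal after compounds were pinned into GST-Six1 plus His-tagged Eya2 (5X stock 250/500 nM) in pH 8.0 Tris/NaCl/TCEP buffer, beads added, then incubated 1 h, 37 C, dark.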
JMJD2A Tudor inh: qHTS Assay for Inhibitors of JMJD2A-Tudor Domain; Lysine-specific demethylase 4A (Homo sapiens), O75164; AlphaScreen JMJD2A-Tudor / H3K4me3 peptide binding; Potency, µM (doses to about 114 µM), for inactives: at the highest dose activity change, negative = inhibition, usual class: inhibitors; 4.4% of 390,000 active; AID 504339, 2011; note: potency is the fitted concentration of half-maximal effect; % is set by controls: 0 for no effect and ±100 for the full control effect; nearly all actives have a fitted effect of over 50% in size
G9a inh: qHTS Assay for Inhibitors of Histone Lysine Methyltransferase G9a; Histone-lysine N-methyltransferase EHMT2 (Homo sapiens), Q96KQ7; Potency, µM (highest dose often 102 µM), inactives show at the highest dose activity, negative = inhibition, most hits filed as inhibitors; G9a H3K9 monomethylation, AlphaScreen, 2 h; 8.8% of 350,000 active; note: potency is the fitted concentration of half-maximal effect; % is set by controls: 0 for no effect and ±100 for the full control effect; nearly all actives have a fitted effect of over 75% in size
Target sequence (Q96KQ7 913-1193 limits assumed): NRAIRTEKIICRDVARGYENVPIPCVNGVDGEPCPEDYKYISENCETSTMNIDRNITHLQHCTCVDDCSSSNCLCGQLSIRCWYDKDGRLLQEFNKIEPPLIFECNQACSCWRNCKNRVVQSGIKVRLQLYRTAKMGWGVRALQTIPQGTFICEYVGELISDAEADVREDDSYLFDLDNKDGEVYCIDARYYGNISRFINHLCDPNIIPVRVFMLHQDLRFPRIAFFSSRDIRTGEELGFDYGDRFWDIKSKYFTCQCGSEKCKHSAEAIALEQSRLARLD
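Quantitative HTS format: methyltransferase activity on a biotin-tagged H3K9 peptide is measured by AlphaScreen, using a rabbit anti-monomethyl-H3K9 antibody with streptavidin donor and anti-IgG acceptor beads. Final levels are 20 nM enzyme, 500 nM peptide, 20 uM SAM; 2 h RT.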
BAZ2B block: qHTS Assay for Inhibitors of BAZ2B. Bromodomain adjacent to zinc finger domain protein 2B (Homo sapiens), Q9UIF8. AlphaScreen BAZ2B-H3K14Ac peptide displacement. Potency, µM (series often up to 114 µM), without a hit: top-dose activity change, negative = inhibition, usual class: inhibitors. 4.4% of 360,000 active; note: potency is the fitted concentration of half-maximal effect; % is set by controls: 0 for no effect and ±100 for the full control effect; nearly all actives have a fitted effect of over 60% in size
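AlphaScreen displacement: compounds (up to 110uM) incubated 30 min at room temperature with a preformed 50 nM BAZ2B/50 nM biotinylated H3K14Ac peptide complex in PBS pH 7.4 with Tween-20. Donor and acceptor beads at 10 ug/mL final added, 20 min light-protected before reading.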
HP1b chromo inh: HTS for Inhibitors of HP1-beta Chromodomain Interactions with Methylated Histone Tails; Chromobox protein homolog 1 (Homo sapiens), P83916; 0.56% of 390,000 active; AlphaScreen HP1-beta / biotin-H3K9me3 peptide binding; Potency, µM (highest dose often 114 µM), for inactives: top-dose activity change, negative = inhibition, usual class: inhibitors; note: potency is the fitted concentration of half-maximal effect; nearly all actives have a fitted effect of over 70% in size
Target sequence (P83916 whole entry, looked up): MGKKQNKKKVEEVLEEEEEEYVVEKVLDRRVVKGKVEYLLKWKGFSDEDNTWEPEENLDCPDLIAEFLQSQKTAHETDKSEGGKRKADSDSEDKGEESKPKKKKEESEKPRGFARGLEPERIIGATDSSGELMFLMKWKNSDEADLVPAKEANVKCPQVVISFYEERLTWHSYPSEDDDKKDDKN
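HP1-beta protein (50 nM final) preincubated 30 min at room temperature with biotinylated H3(1-18)K9me3 peptide (50 nM) in PBS pH 7.4, 0.01% Tween-20, then compound added for 30 min. AlphaScreen streptavidin donor/nickel chelate acceptor beads (10 ug/mL final), 30 min dark, luminescence read.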
CtBP-E1A inh: qHTS Assay for Inhibitors of the CtBP/E1A Interaction | AlphaScreen GST-E1A/His-CtBP binding, 1536-well; hits give low values | CtBP / adenovirus E1A interaction (AlphaScreen) | activity change, % (concentration not given with the values) | 0.49% of 340,000 active | AID 651724, 2012; in the data active = activity change below about -65%; inconclusive = mostly about -30% to -63%; note: % is set by controls: 0 for no effect and ±100 for the full control effect
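AlphaScreen with 125 nM GST-E1A and 125 nM His-CtBP (5X stocks) in Tris pH 8.0, 300 mM NaCl, BSA, Tween 20, TCEP. Compounds preincubated 2 h at 37 deg C, then glutathione donor/nickel acceptor beads added for 1 h at 37 deg C in dark.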
Active calls of the source: *; ? = inconclusive; . = no result given; ! = repeats disagree; [ ] = another dose, or the depositor's remark. Only some compounds are listed: those with a hit (about 10% of all), similar ones and a draw of the others. Unless noted, calls come from the whole dose curve; as a rule, active = well fitted inhibition curve with a large enough effect; inconclusive = small, poorly fitted or top-dose-only effect; inactive = no such curve, though single readings can be large or run the other way.

SMILES	Six1-Eya2 inh	JMJD2A Tudor inh	G9a inh	BAZ2B block	HP1b chromo inh	CtBP-E1A inh
Nc1c(-c2ccccc2)c(CN2CCOCC2)nn1-c1ccc(C(=O)O)cc1	3	-7%	17%[59 µM]	7%	30%	13
COc1cccc(CNCc2ccccn2)c1OC	?	56µM*	6%	?	23%	7
COc1ccccc1N1CSC2=C(C#N)C(c3ccc(SC)cc3)CC(=O)N2C1 (centres undefined)	-5	18µM*	2.2µM*	50µM*	22µM*	-3
CCCCC(=O)c1ccc(OC(=O)c2ccc([N+](=O)[O-])cc2)cc1	-13	50µM*	.	.	?	-11
Cc1ccccc1OC(=O)n1c(=S)oc2cc(Cl)ccc21	3	35µM*	1.1µM*	12%	-3%	7
CC(=O)N1CCc2c(sc3c2c(=O)n(-c2ccccc2)c(=O)n3CC(=O)Nc2cccc(C)c2)C1	.	-19%	0%[59 µM]	-1%	18%	.
COc1ccccc1N1CC(C(=O)Nc2ccc(N3CCOCC3)cc2)CC1=O (centres undefined)	5	-15%	-6%[12.7 µM]	11%	19%	-2
O=C(Nn1c(-c2ccncc2)nc2ccccc2c1=O)c1ccccc1Br	-15	-13%	50µM*	-4%	10%	-10
Cc1ccc(-c2csc(=Nc3cccnc3)n2CCCn2ccnc2)cc1C	-20	?	?	13µM*	?	?
NS(=O)(=O)c1ccc(CNC(=O)c2csc3c2CCCC3)cc1	-7	-3%	20µM*	-13%	15%	0
O=C(Nc1ccc2c(c1)OCCO2)c1[nH]c(C(F)(F)F)nc1-c1ccccc1	-23	.	.	.	.	-24
O=c1[nH]c(/C=C/c2cccc([N+](=O)[O-])c2)c([N+](=O)[O-])c(=O)[nH]1	-14	-4%	79µM*	13%	-6%	?
CN1CCN(CCCN2c3ccccc3Sc3ccc(C(F)(F)F)cc32)CC1	-15	?	16µM*!	35µM*	?	15
COC(=O)C(NNc1ccccc1)(NC(=O)c1cccc(F)c1)C(F)(F)F (centres undefined)	-2	-11%	2.2µM*	?	35%	-6
CCCOc1ccc(CNC(=O)c2[nH]c3cc(OC)ccc3c2Sc2ccccc2)cc1	.	-20%	?	-4%	47%	.
CCOC(=O)c1nc(Nc2ccc(C(=O)O)cc2)c2ccccc2n1	?	28µM*	40µM*	-7%	9%	?
Cc1cccc(NC(=O)c2sc3nc4c(cc3c2N)CN(Cc2ccccc2)CC4)c1	.	5%	-2%[59 µM]	-9%	26%	.
CN1C(=O)C2(c3ccccc31)N(c1cccc(C(F)(F)F)c1)C(=O)CS2(=O)=O (centres undefined)	.	-10%	-6%[59 µM]	0%[57.1 µM]	16%	.
Cc1cccc(N/N=C/c2ccccc2O)c1	-12	?	1.6µM*	14%	-11%	-8
O=C(CSc1nnc2scc(-c3ccccc3)n12)N1CCCc2ccccc21	-1	-16%	4%[12.7 µM]	-27%	24%	3
O=C1C=C(Nc2ccc(O)cc2)C(=O)c2ccccc21	?	?	.	28µM*	-9%	-30
CCOC(=O)N1CCN(Cc2nc3cc(NC(=O)C(C)C)ccc3n2C(C)C)CC1	.	-19%	1%[59 µM]	-3%	34%	.
Cc1ccc(-c2nn(CC(=O)N3CCOCC3)c(=O)c3ccccc23)cc1S(=O)(=O)N(C)C	0	-6%	7%	-1%	25%	-23
CCCCn1c(=N)n(CC(=O)c2ccc([N+](=O)[O-])cc2)c2ccccc21	.	.	40µM*	-32%	.	.
O=C(N=Nc1c(O)n(Cc2ccccc2)c2ccccc12)c1ccncc1	0	-26%	.	35µM*	13%	6
SMILES	Six1-Eya2 inh	JMJD2A Tudor inh	G9a inh	BAZ2B block	HP1b chromo inh	CtBP-E1A inh
OCc1ccnc2c(O)cccc12	-89*	13µM*	-7%[2.33 µM]	1.4µM*	-4%	-92*
O=C(NNC(=O)c1ccccc1[N+](=O)[O-])c1ccccn1	-77*	-14%[57.1 µM]	.	-23%	42%	2
CC(=O)Nc1ccc(NC(=O)C/C(C)=N/NC(=O)C(=O)Nc2ccc(C)c(Cl)c2)cc1	59	-1%	56µM*	-39%	38%	-9
Cn1nc(C(=O)N2CCCC2)c2ccccc2c1=O	4	-14%	-5%[59 µM]	4%	8%	5
CCN(CC)S(=O)(=O)c1nnc(NC(=O)c2ccc(C)cc2)s1	.	?	?	?	-22%	.
Cc1cc(C)nc(NS(=O)(=O)c2ccc(NS(=O)(=O)c3ccc(C#N)cc3)cc2)n1	-16	5%	?	-18%	12%	-4
O=C(Cn1c(=O)nc(-c2ccccc2)c2cc(Cl)ccc21)Nc1ccc(F)c(Cl)c1	.	-6%	-21%[59 µM]	0%	15%	.
Cc1cccc(NC(=O)CSc2nnc(C)c(=O)n2N)c1	6	-4%	17%	.	21%	-9
O=c1oc(/C=C/c2ccccc2)nc2sc3c(c12)CCC3	-1	4%	17%[12.7 µM]	1%	18%	1
O=C(O)C(=O)Nc1nc(-c2ccc3c(c2)OCCO3)cs1	?	-22%	32µM*	?	13%[57 µM]	.
COc1ccc(OC(C)C(=O)Nc2ccc([N+](=O)[O-])cc2)cc1 (centres undefined)	-1	-26%	4%[59 µM]	-24%	6%	0
CCCCN(C)CCNC(=S)Nc1ccc2nc(N3CCN(CC)CC3)cc(C)c2c1	-2	-18%	45µM*	-4%	-15%	-5
Cc1cc(C)nc(NCC(O)CNc2ccccc2Cl)n1 (centres undefined)	1	56µM*	7.1µM*	-32%	14%	-1
O=C(Cn1nc2c(cc1=O)CCCC2)NCc1ccccc1	.	-3%	11%[59 µM]	2%	25%[57 µM]	.
CCOc1ccccc1CNC(=O)c1c(C)oc2ncnc(N3CCOCC3)c12	.	11%	4%[59 µM]	7%[57.1 µM]	34%	.

Screening results: PubChem, National Center for Advancing Translational Sciences (NCATS)
